In all, about 40,000 compounds went through this assay and about 1,400 (3.5%) were called active.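 How the source made its calls: active means any of four per-well response measures lying three or more SD from its plate-wide compound average, in either direction; inactive means the rest, inconclusive results apart.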 The sample as a whole holds a higher share of actives than the screen did.

Sequence of Voltage-dependent calcium channel gamma-2 subunit (Mus musculus) + Glutamate receptor 2 (Rattus norvegicus) (O88602 whole entry, looked up): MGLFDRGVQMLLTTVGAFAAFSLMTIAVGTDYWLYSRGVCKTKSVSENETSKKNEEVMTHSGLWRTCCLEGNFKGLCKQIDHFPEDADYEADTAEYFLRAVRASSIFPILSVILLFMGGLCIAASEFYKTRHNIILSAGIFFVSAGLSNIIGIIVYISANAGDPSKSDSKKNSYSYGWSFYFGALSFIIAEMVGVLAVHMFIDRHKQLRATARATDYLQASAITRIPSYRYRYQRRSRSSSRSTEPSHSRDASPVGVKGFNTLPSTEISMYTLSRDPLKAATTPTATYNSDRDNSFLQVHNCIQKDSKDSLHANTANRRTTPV
Sequence of Voltage-dependent calcium channel gamma-2 subunit (Mus musculus) + Glutamate receptor 2 (Rattus norvegicus) (P19491 whole entry, looked up): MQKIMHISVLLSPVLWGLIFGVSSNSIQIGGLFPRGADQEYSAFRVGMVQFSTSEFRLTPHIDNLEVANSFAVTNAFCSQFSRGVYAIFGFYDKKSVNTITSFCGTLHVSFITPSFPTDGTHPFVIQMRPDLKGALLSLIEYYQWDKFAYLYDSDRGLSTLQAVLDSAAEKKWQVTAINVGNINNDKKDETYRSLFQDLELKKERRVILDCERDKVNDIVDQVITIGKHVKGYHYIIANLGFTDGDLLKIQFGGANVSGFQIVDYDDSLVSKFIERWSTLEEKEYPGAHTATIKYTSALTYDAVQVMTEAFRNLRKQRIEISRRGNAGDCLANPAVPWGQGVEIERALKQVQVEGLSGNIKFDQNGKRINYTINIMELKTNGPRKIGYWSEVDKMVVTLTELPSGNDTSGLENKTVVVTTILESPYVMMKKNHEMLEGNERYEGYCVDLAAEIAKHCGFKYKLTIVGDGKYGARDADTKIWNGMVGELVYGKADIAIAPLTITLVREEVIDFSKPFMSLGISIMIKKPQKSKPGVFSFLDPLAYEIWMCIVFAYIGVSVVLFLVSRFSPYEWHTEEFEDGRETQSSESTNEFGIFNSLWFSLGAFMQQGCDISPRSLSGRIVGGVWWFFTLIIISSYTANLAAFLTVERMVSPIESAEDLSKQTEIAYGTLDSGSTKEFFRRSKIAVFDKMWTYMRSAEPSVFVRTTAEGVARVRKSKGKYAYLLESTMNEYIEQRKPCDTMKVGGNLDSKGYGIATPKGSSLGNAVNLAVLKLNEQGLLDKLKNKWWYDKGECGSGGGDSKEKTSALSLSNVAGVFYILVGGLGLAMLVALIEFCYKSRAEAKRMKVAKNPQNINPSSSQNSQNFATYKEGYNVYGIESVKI

The test addresses Voltage-dependent calcium channel gamma-2 subunit (Mus musculus) + Glutamate receptor 2 (Rattus norvegicus) (UniProt O88602+P19491). As to the kind of experiment: AMPAR-TARP gamma-2 complex positive or negative modulation – cell-based, membrane potential dye, primary screen (AID 1259245). As to conditions: HEK293 GluA2+stargazin, membrane potential dye (FDSS), glutamate EC50, at 30 µM, hits were called plate by plate, in both directions; compound max-min signal: compound-alone response (agonism); glutamate slope, % of max: measured here: glutamate response slope, % max.
For `CCOc1ccccc1Nc1nnc(Cc2ccc(OC)cc2)c(=O)[nH]1`, the compound max-min signal turned out to be 0.0678; the glutamate response, % of max was 46% (inactive); the glutamate slope, % of max was 67.9%.
In the same order, the values of `O=S(=O)(c1ccc2c(c1)CCCC2)N1CCN(c2ccc3nncn3n2)CC1` are 0.0592, 23.2% (inactive) and 46.1%.
In the same order, the values of `COc1ccc(C(CNC(=O)c2ccccc2Cl)N2CCOCC2)cc1` (stereo not given) are 0.07, 35.7% (active) and 45.9%.
Turning to `Cc1cc(N(C)C)nc(-n2cc([N+](=O)[O-])cn2)n1`, the compound max-min signal turned out to be 0.178; the glutamate response, % of max is 35.4% (active); the glutamate slope, % of max was found to be 63.4%.
In the same order, the values of `O=C(/C=C/c1ccccc1)Nc1ccc(CC(=O)N2CCCC2)cc1` are 0.119, 31.3% (inactive) and 65.4%.
In the same order, the values of `Cc1cc(Cl)cc2sc(N(CC3CCCO3)C(=O)CN(C)S(C)(=O)=O)nc12` (stereo not given) are 0.075, 26.5% (inactive) and 51.3%.
In the same order, the values of `COc1cccc(CNC(=O)C(=O)Nc2cc([N+](=O)[O-])ccc2C)c1` are 0.135, 41.7% (inactive) and 61.5%.
As to `COc1ccc(NC(=O)C(=O)Nc2cc([N+](=O)[O-])ccc2C)cc1OC`, the compound max-min signal is 0.325; the glutamate response, % of max was 62.6% (active); the glutamate slope, % of max was 80.6%.
On the same counts, the results for `COCC(=O)Nn1cnc2c(cnn2C(C)(C)C)c1=O` are 0.121, -2.09% (active) and 5.77%.
On the same counts, the results for `CCOc1ccc(S(=O)(=O)NCc2ccc3c(c2)OCO3)cc1OCC` are 0.0924, 30.4% (inactive) and 55.6%.
In the same order, the values of `COc1cc2nc(NC(=O)c3cc(C)no3)sc2cc1OC` are 0.204, 26.9% (inactive) and 48.6%.
Turning to `CCn1ccnc1N1CCN(C(=O)CCS(=O)(=O)c2ccccc2)CC1`, the compound max-min signal is 0.0601; the glutamate response, % of max is 11.8% (inactive); the glutamate slope, % of max turned out to be 23.3%.
On the same counts, the results for `O=C(CCc1ccccc1)NCCS(=O)(=O)N1CCN(Cc2ccccc2)CC1` are 0.0536, 24.3% (inactive) and 47.7%.
With `COC(=O)c1ccc2c(=O)n(Cc3ccc(C(=O)N4CCCCCC4)cc3)c(=S)[nH]c2c1`, the compound max-min signal came to 0.108; the glutamate response, % of max is 50.5% (inactive); the glutamate slope, % of max was 81%.
For `O=C(NCCn1ncc2c(N3CCN(c4ccccc4)CC3)ncnc21)c1cccs1`, the compound max-min signal is 0.0478; the glutamate response, % of max is 45.6% (inactive); the glutamate slope, % of max is 68.2%.
In the same order, the values of `COc1ccc(CC(=O)NCCOc2cc(C)cc(C)c2)cc1OC` are 0.0873, 52% (inactive) and 63.4%.
Consider `Cc1nc2ccccn2c1C(=O)Nc1ccc2c(c1)CC(=O)N2C`, for which the compound max-min signal came to 0.213; the glutamate response, % of max is 46.6% (active); the glutamate slope, % of max stood at 65.1%.
On the same counts, the results for `O=C(CCn1ccc(=O)[nH]c1=O)N1CCN(c2ccc(-c3ccccn3)nn2)CC1` are 0.117, 16.7% (inactive) and 21.1%.
On to `COc1ccc(C(=O)N2CCc3cc(S(=O)(=O)NC4CCCC4)ccc32)cc1`, for which the compound max-min signal was found to be 0.109; the glutamate response, % of max is 49% (inactive); the glutamate slope, % of max was found to be 67.4%.
In the case of `CN(C)C(=O)N1CCN(S(=O)(=O)c2ccc(F)cc2)CC1`, the compound max-min signal was 0.11; the glutamate response, % of max is 30.6% (inactive); the glutamate slope, % of max turned out to be 58.2%.

Source of the values: PubChem BioAssay AID1259245 (Vanderbilt High Throughput Screening Facility, 2017).
